Reference: PubChem BioAssay (NCATS)
Results filed as inconclusive are left out. Calls of active or inactive are those of the source. The call rests on the fitted dose curve; in most records, active means well fitted cell-killing curve with a large enough effect; inconclusive means small, poorly fitted or top-dose-only effect; inactive means no such curve, though single readings can be large or run the other way.

Assay: qHTS of pediatric cancer cell lines to identify multiple opportunities for drug repurposing: Confirmatory screen for SK-N-MC cells (AID 1347111);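 further: cells exposed to compound for 48 h before the readout; nearly all actives have a fitted effect of over 70% in size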
Settings: SK-N-MC cell viability; series mostly up to 45.9 µM; activity change, negative = cytotoxic: at the top concentration
Text: Drug repurposing or repositioning has been offered as a strategy for drug development in oncology programs. This approach has special potential for childhood cancers and other rare or orphan diseases, where the expected return on new drug development has been a disincentive to pharmaceuticals.
In this project we exploit the poly-pharmacology of drugs to discover new indications via phenotypic screening of a panel of 19 well-characterized cell lines derived from solid tumors seen in children and adolescents. The goal is to identify approved drugs with previously unrecognized anticancer properties that has the potential to reveal new mechanisms and biological processes involved in carcinogenesis or drug resistance. We employed a titration-based paradigm (quantitative high-throughput screening or qHTS), where all compounds were tested at multiple concentrations for their effect on cell viability. Concentration-response curves (CRCs) were derived directly from the primary screen, and both potency and efficacy values were used to identify compounds with robust bioactivity profiles. We screened the NIH Chemical Genomics Center (NCGC) Pharmaceutical Collection (NPC) and Mechanism Interrogation Plate (MIPE) small molecule collections of approved and investigational compounds against these cell lines; and measured metabolically active cells after 48 hours of compound treatment as a proxy for cell viability.
Assay Submitter: Nathalia J. Martinez, National Center for Advancing Translational Sciences, National Institutes of Health, Rockville, MD, USA; email: natalia.martinez@nih.gov
[1] Shen, M et al. Quantitative high-throughput phenotypic screening of pediatric cancer cell lines identifies multiple opportunities for drug repurposing. Oncotarget 2017 Dec 19;9(4):4758-4772. PMID 29435139.
The cells were obtained from University of North Carolina (UNC), Pediatric Preclinical Testing Program (PPT), and Coriell Institute (CI).
qHTS cell viability assay:
Cells were assayed in growth media at a density of 500-1,000 cells/well. Five microliters of cells were dispensed into 1,536-well, white, solid-bottom, TC-treated plates (Greiner Bio One) using a multidrop dispenser and incubated at 37 degrees C, 5% CO2, under a humidified atmosphere for 5 hours. Twenty-three nanoliters of compounds and controls (neutral control DMSO or positive control bortezomib at final concentration of 2.3 µM) were subsequently transferred by Kalypsys pintool. For primary screens, the MIPE collection was tested at 11-point dilutions (final concentrations range from 0.78 nM to 46 µM) and the NPC collection at 8-point dilutions (final concentrations range from 0.59nM to 46 µM). Compounds tested in follow-up screens were assayed at 11-point dilutions. Cells were incubated for 48 hours, followed by addition of 3 uL of CellTiter-Glo (Promega). After a 15 min incubation at room temperature, samples were analyzed for luminescence intensity using a ViewLux High-throughput CCD imager equipped with clear filters.
Potency means the concentration at half of the fitted maximal effect.

| Structure (SMILES) | Potency | activity change, negative = cytotoxic |
| --- | --- | --- |
| C#Cc1cccc(Nc2ncnc3cc(OCCOC)c(OCCOC)cc23)c1 | 14.7 µM (active) |  |
| Cc1c(CN2CCN(C(=O)C(C)C)CC2)sc2c(N3CCOCC3)nc(-c3cnc(N)nc3)nc12 | 0.465 µM (active) |  |
| Nc1nc2ccc(OC(F)(F)F)cc2s1 |  | -16.3% (inactive) |
| Cc1cn[nH]c1 |  | -11.7% (inactive) |
| CCC(C)n1ncn(-c2ccc(N3CCN(c4ccc(OC[C@H]5CO[C@](Cn6cncn6)(c6ccc(Cl)cc6Cl)O5)cc4)CC3)cc2)c1=O (some centres undefined) | 4.65 µM (active) |  |
| Cn1cnc2c(F)c(Nc3ccc(Br)cc3Cl)c(C(=O)NOCCO)cc21 |  | -2.97% (inactive) |
| Nc1nc2c(ncn2COCCO)c(=O)[nH]1 |  | -6.75% (inactive) |
| Nc1nc2[nH]cc(CCc3ccc(C(=O)N[C@@H](CCC(=O)O)C(=O)O)cc3)c2c(=O)[nH]1 | 0.147 µM (active) |  |
| CNCc1ccc(-c2[nH]c3cc(F)cc4c3c2CCNC4=O)cc1 | 6.57 µM (active) |  |
| Cc1c(C)c2c(c(C)c1O)CCC(C)(COc1ccc(CC3SC(=O)NC3=O)cc1)O2 (centres undefined) |  | 12.5% (inactive) |
| NCCCC(N)(C(=O)O)C(F)F (centres undefined) |  | -11.1% (inactive) |
| COc1cccc2cc(-c3nc(C4CCC(C(=O)O)CC4)n4ncnc(N)c34)[nH]c12 (centres undefined) |  | -66.5% (inactive) |
| CCOc1ccn(-c2ccc(F)cc2)c(=O)c1C(=O)Nc1ccc(Oc2ccnc(N)c2Cl)c(F)c1 | 9.27 µM (active) |  |
| O=C(NOC[C@H](O)CO)c1ccc(F)c(F)c1Nc1ccc(I)cc1F |  | -5.19% (inactive) |
| COc1cc(Nc2ncc3c(n2)-c2ccc(Cl)cc2C(c2c(F)cccc2OC)=NC3)ccc1C(=O)O | 0.261 µM (active) |  |
| COc1ccc(-c2ccc3c(N4CCOC[C@H]4C)nc(N4CCOC[C@H]4C)nc3n2)cc1CO | 0.827 µM (active) |  |
| CCOc1cc(N2CCC(O)CC2)ccc1Nc1ncc2c(n1)N(C)c1ccccc1C(=O)N2C | 1.17 µM (active) |  |
| NC(=O)c1ccc(I)c([N+](=O)[O-])c1 | 55.1 µM (active) |  |
| OC[C@H](Cc1ccccc1)Nc1nc(Oc2ccc3c(c2)CCC3)nc2c1ncn2Cc1ccc(-c2ccccc2)cc1 | 2.33 µM (active) |  |
| CN(C)c1ccc(C2Nc3ccc4ccccc4c3C3=C2C(=O)CC(C)(C)C3)cc1Br (centres undefined) | 19.1 µM (active) |  |
| CCCS(=O)(=O)Nc1ccc(F)c(C(=O)c2c[nH]c3ncc(-c4ccc(Cl)cc4)cc23)c1F | 23.3 µM (active) |  |
| COc1cc2nccc(Oc3ccc(NC(=O)NC4CC4)c(Cl)c3)c2cc1C(N)=O | 26.1 µM (active) |  |
| Oc1cccc(-c2nc(N3CCOCC3)c3oc4ncccc4c3n2)c1 | 0.759 µM (active) |  |
| Cc1oncc1C(=O)Nc1ccc(C(F)(F)F)cc1 | 7.37 µM (active) |  |
